Assay outcomes as filed in PubChem.
MRP1 act – H69AR viability gain despite doxorubicin, primary screen, MRP-1 activator project, H69AR cells, CellTiter-Glo | viability rescue | viability increase, % at 10 µM | 140,000 compounds, 0.61% hits | AID 799, 2007;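 active = viability gain under doxorubicin at or above a set limit, the compound median plus 3 SD, cut at about 4.7% in these data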;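 also: MRP-1 overexpressing cells given doxorubicin 25 µM after compound pretreatment; 18-22 h compound pretreatment then 72 h with doxorubicin before readout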
Phagocyt inh – inhibitors of macrophage phagocytosis, primary screen, imaging, J774A.1 cells, IgG beads | J774A.1 macrophage IgG-bead phagocytosis | inhibition, % at 5 µM | 110,000 compounds, 0.07% hits | AID 1029, 2008;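 active = inhibition above the mean of the plate negative controls plus 5 SD, cut at about 13% in these data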;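 also: phagocytic index as fraction of beads internalized from green versus red external bead signal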
MRP reversal – reversal of MRP1-mediated doxorubicin resistance, primary screen, H69AR cells, doxorubicin co-treatment; 85,000 compounds, 0.04% hits; differential viability (reversal), % at 10 µM; H69AR cells + 2 uM doxorubicin, CellTiter-Glo, 72 h;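 active = viability drop by adding the cancer drug above about 55%, with treated viability meeting a 40% cutoff, limit read from the data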;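 also: larger differential means the compound sensitizes cells more to doxorubicin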
Large screens that a line does not name were inactive; [ ] = another dose, or the depositor's remark. Shown are actives, neighbours in structure and some others; about 0.72% of the full set was active somewhere.

COc1ccc(/C=C2\SC(=S)N(CCCC(=O)Nc3ccccn3)C2=O)cc1OC	none (no result: MRP reversal)
Cc1nc([N+](=O)[O-])c(Br)n1CC(=O)c1ccc2ccccc2c1	Phagocyt inh active
O=C(O)CCCC(=O)Nc1cccc2cccnc12	none (no result: MRP reversal)
Cc1cccc(-n2c(=S)[nH]c3c(oc4ccccc43)c2=O)c1	none (no result: MRP reversal)
CCOC(=O)C1CCCN(Cc2ccc(O)c(OC)c2)C1 (configuration not stated)	none
CCOC(=O)C1CCCN(C(=S)Nc2ccc(C)cc2C)C1 (configuration not stated)	none (no result: MRP reversal)
COc1ccc(N(C(=O)Cn2cnc3ccccc32)C(C(=O)NC2CCCCC2)c2ccccc2)cc1 (configuration not stated)	MRP1 act 13 (no result: MRP reversal)
CCCSc1nnc(NC(=O)c2nc(SC)ncc2Cl)s1	none
C=CCn1c(COc2ccc(Cl)cc2)nnc1SCC(=O)NCC(=O)OCC	none
C=CCN(C(=O)Nc1ccc(F)cc1)C1CC(=O)N(c2ccc(OC)cc2)C1=O (configuration not stated)	none
Cc1cccc(-c2cc3nc(-c4ccccc4)cc(N4CCC5(CC4)OCCO5)n3n2)c1	none (no result: Phagocyt inh)
Cc1ccc(-c2nc3sc4c(c3c(=O)n2N)CC(C)(C)OC4)cc1	none
CCOc1ccc(OCc2ccc(C(=O)N3N=C(C(F)F)CC3(O)C(F)F)o2)cc1 (configuration not stated)	none (no result: MRP reversal)
CSc1ncc(Cl)c(C(=O)Nc2nnc(SC)s2)n1	MRP1 act 9.1
CC(=O)N1CCN(c2cc(N3CCc4ccccc4C3)c(F)cc2[N+](=O)[O-])CC1	none (no result: MRP reversal)
Cc1sc2ncn(CC(=O)OC(C)C)c(=O)c2c1C	none (no result: MRP reversal)
CCOC(=O)C1=NN(c2ccccc2C)C2=NC(C)=C(C(=O)OC)C(c3cccc(OC)c3)N12 (configuration not stated)	none (no result: MRP reversal)
NNC1=N[C@H]2CS(=O)(=O)C[C@H]2S1	none (no result: Phagocyt inh, MRP reversal)
CCc1cccc(NC(=O)CSc2nc3c(c(=O)[nH]2)CCCC3)c1	none (no result: MRP reversal)
CCCNC(=O)Cn1nc([N+](=O)[O-])c([N+](=O)[O-])c1C	none (no result: MRP reversal)
CCn1c(C)c(C)c2cc(C(=O)Nc3cccc(Cl)c3)ccc21	MRP1 act 6.5 (no result: Phagocyt inh, MRP reversal)
COc1ccc(NC(=O)c2oc3ccccc3c2NC(=O)C2CC2)cc1	none (no result: MRP reversal)
CCn1c2ccccc2c2cc(NC(=O)c3cccc(OC)c3)ccc21	none (no result: MRP reversal)
CC1=C(C(=O)OCCc2ccccc2)C(c2ccsc2)NC(=O)N1C (configuration not stated)	none (no result: MRP reversal)
CCOC(=O)c1ccc(Oc2nc(N(C)C)nc(N(C)C)n2)cc1	none
COc1ccc2cc(-c3cc(C(=O)O)c4ccccc4n3)ccc2c1	MRP1 act 6.5 (no result: Phagocyt inh, MRP reversal)
C=CCC(CC=C)(NC(=O)c1ccccc1C(=O)O)c1ccccc1	none (no result: MRP reversal)
C=CCNC(=O)/C(C#N)=C/c1cn(-c2ccccc2)nc1-c1cccs1	none (no result: MRP reversal)
COc1ccc2c(Cl)c(C(=O)NCCCn3ccnc3)sc2c1	MRP reversal 79
Cc1ccc(C(=O)N2c3ccccc3N(Cc3ccccc3)C(=O)C2(C)C)cc1	none (no result: Phagocyt inh)
O=C(Cc1ccccc1F)Nc1cccc2cccnc12	MRP1 act 5.9 (no result: MRP reversal)
N#Cc1c(-c2ccco2)nc(SCC(=O)Nc2cccc(Cl)c2)[nH]c1=O	MRP1 act 5.5
O=C1/C(=C\c2ccco2)SC(=S)N1c1ccc(O)cc1	MRP1 act 5.2 (no result: MRP reversal)
CCOC(=O)/C(=C\c1cccc(O)c1)c1nc2sc(C)c(C)c2c(=O)[nH]1	none (no result: MRP reversal)
N#Cc1nc(COc2ccc(F)cc2)oc1N1CCN(Cc2ccccc2)CC1	none
Cc1ccc(C2=CC(C)(c3ccc(C)cc3)Nc3nc(C(F)(F)F)nn32)cc1 (configuration not stated)	MRP1 act 6.0 (no result: MRP reversal)
O=C(c1ccc(COc2ccc(Br)cc2)o1)N1N=C(C(F)F)CC1(O)C(F)F (configuration not stated)	MRP1 act 5.5 (no result: MRP reversal)
O=[N+]([O-])c1cc(-c2nnc(Nc3ccccc3)c3ccccc23)ccc1N1CCOCC1	none (no result: Phagocyt inh, MRP reversal)
COC(=O)C(Cc1c[nH]c2ccccc12)NC(=O)C(C)C (configuration not stated)	none
Cc1ccc2oc(=O)c3cc(C(=O)Nc4cc(-c5cccc(F)c5)no4)sc3c2c1	none (no result: Phagocyt inh, MRP reversal)
COc1cc(-c2nc(-c3cccc(C)c3)no2)cc(OC)c1OC	none (no result: Phagocyt inh)
CCOc1ccc(Br)cc1S(=O)(=O)Nc1ccc(NC(=O)c2ccccc2F)cc1	none (no result: Phagocyt inh, MRP reversal)
Cc1cc(C)nc(NN2C(=O)/C(=C/c3ccc(O)cc3)SC2=S)n1	MRP1 act 7.8 (no result: Phagocyt inh, MRP reversal)
O=C(Nc1nnc(SCc2cccc3ccccc23)s1)C1COc2ccccc2O1 (configuration not stated)	none (no result: MRP reversal)
O=C(CSc1nc2c(c(=O)[nH]1)CCC2)Nc1cccc(Cl)c1	none
O=C(NCc1ccc(Cl)cc1)C(=O)NCC1OCCN1S(=O)(=O)c1cccs1 (configuration not stated)	none (no result: Phagocyt inh, MRP reversal)
CCOC(=O)N1CCC(Nc2c(Nc3ccc(C)c(C)c3)c(=O)c2=O)CC1	MRP reversal 65
CN(C)S(=O)(=O)c1ccc(NC(=O)c2c(F)cccc2Cl)cc1	none (no result: Phagocyt inh)
CC1(c2ccc(OCC#N)cc2)C=C(c2ccc(OCC#N)cc2)n2nc(C(F)(F)F)nc2N1 (configuration not stated)	none (no result: MRP reversal)
Cn1ccnc1-c1nc2ccccc2[nH]c1=O	MRP reversal 82 (no result: Phagocyt inh)
CNC(=O)CSc1nnc(COc2ccc(Cl)cc2)n1CCOC	MRP1 act 9.8
COc1ccc(NC(=O)c2oc3ccccc3c2NC(=O)C(C)(C)C)cc1	MRP1 act 5.5 (no result: MRP reversal)
COc1ccc(-c2cc(C(=O)O)c3ccccc3n2)c(OC)c1	none
COC(=O)c1cc(COc2ccc3c4c(c(=O)oc3c2)CCC4)c(C)o1	none
COc1cc(NS(=O)(=O)c2ccc(NC(C)=O)cc2)nc(OC)n1	none
O=[N+]([O-])c1ccc(O)c(/C=N/n2cnc3ccccc32)c1	MRP1 act 5.2 (no result: MRP reversal)
Cc1c(Cl)cnc(NC(=O)COC(=O)c2cc3c(s2)CCC(C)C3)c1Cl (configuration not stated)	none (no result: MRP reversal)
Cc1ccc2c(c1)c1c3n2CCCN(Cc2ccccc2)C3CCC1 (configuration not stated)	Phagocyt inh 38[artifact]
Cc1c(C(=O)NNC(=S)Nc2cccc(Cl)c2)nnn1-c1ccccc1	none (no result: MRP reversal)
COc1ccccc1/C=C1\SC(=S)N(Nc2nc(C)cc(C)n2)C1=O	none (no result: Phagocyt inh, MRP reversal)
CCOC(=O)C(C(=O)Nc1nc2ccccc2s1)C1CCCCC1 (configuration not stated)	MRP1 act 7.1 (no result: Phagocyt inh)
COc1ccccc1/C=C/C=N/n1c(C2CCCCC2)n[nH]c1=S	MRP1 act 4.8 (no result: MRP reversal)
COc1ccc(Cl)cc1NC(=O)CSc1nnc(COc2ccccc2)n1C	none
Oc1cc(NCc2cccnc2)ccc1-c1nc2ccccc2o1	MRP1 act 5.0
Cc1c(C(=O)OC2CCC(C)CC2)[nH]c2c1C(=O)CCC2 (configuration not stated)	MRP1 act 5.2
CCOC(=O)c1c(NC(=O)CSc2ncn[nH]2)sc(C)c1C	MRP1 act 15
COc1ccc(-c2n[nH]c(=S)n2/N=C/C=C/c2ccccc2OC)cc1	none (no result: MRP reversal)
CCOC(=O)C(Cc1c[nH]c2ccccc12)NC(=O)c1ccco1 (configuration not stated)	Phagocyt inh 90[artifact]
CCOC(=O)c1ccc(Oc2nc(NC(C)(C)C)nc(N(C)C)n2)cc1	MRP1 act 7.0
C=CCN(C(=O)Nc1ccc(Cl)cc1)C1CC(=O)N(c2ccc(OC)cc2)C1=O (configuration not stated)	MRP1 act 6.6
Cn1c(N)c(C(=O)COC(=O)c2cc(-c3ccccc3)nc3ccccc23)c(=O)n(Cc2ccccc2)c1=O	none (no result: Phagocyt inh, MRP reversal)
COC(=O)c1[nH]c2c(c1C)C(=O)CCC2	none (no result: Phagocyt inh)
COc1ccc(-c2nc(-c3cccs3)c(-c3cccs3)[nH]2)cc1O	none
